Assay outcomes from PubChem BioAssay.
MCF10A rereplic: A quantitative high throughput screen for small molecules that induce DNA re-replication in MCF 10a normal breast cells; MCF 10A DNA re-replication, Hoechst nuclear intensity, 48 h; Potency, µM (highest dose often 46.1 µM), for the others: top-dose activity, positive = re-replication, usual class: activators; hit rate 2.9% among 350,000; AID 624296, 2012; note: % of control where 0% means no effect; nearly all actives have a fitted effect of over 50% in size
SW480 rerep: A quantitative high throughput screen for small molecules that induce DNA re-replication in SW480 colon adenocarcinoma cells; Potency, µM (series often up to 46.1 µM), inactives show at the top dose re-replication activation, actives largely listed as activators; AID 624297, 2012; hit rate 1.8% among 340,000; SW480 DNA re-replication, Hoechst DNA content imaging, 48 h; note: % of control where 0% means no effect; nearly all actives have a fitted effect of over 55% in size
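Treated cells incubate 48 hr (37 C, 5% CO2), are stained 40 min with Hoechst, and nuclear fluorescence is enumerated; a rise in nuclei with high DNA signal marks re-replication.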
HT1080NT lethal: qHTS for induction of synthetic lethality in tumor cells producing 2HG: qHTS for the HT-1080-NT fibrosarcoma cell line. hit rate 1.6% among 360,000. HT-1080-NT fibrosarcoma viability, CellTiter-Glo ATP luminescence, 48 h. Potency, µM (top dose mostly 46.1 µM), without a hit: at the highest dose activity, negative = less viability, usual class: cytotoxic;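 note: NT is the 2HG producing partner of a matched IDH1 knockdown line; 0% = DMSO-treated cells and -100% = media-only wells without cells; nearly all actives have a fitted effect of over 55% in size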
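A 48-hour cytotoxicity screen used HT-1080-NT cells plated 2 hours before compound delivery. ATP-based CellTiter-Glo luminescence measured viability, normalized to DMSO and no-cell controls.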
KB-V1 cytotox: qHTS assay for MDR1-selective chemotherapeutics: Primary screen using the drug-selected MDR subline cells KB-V1; KB-V1 MDR cells viability, CellTiter-Glo, 72 h; Potency, µM (highest dose often 46.1 µM), most hits filed as cytotoxic; hit rate 3.4% among 400,000; AID 1347076, 2019; note: % is set by controls: 0 for no effect and ±100 for the full control effect; nearly all actives have a fitted effect of over 60% in size
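Cells of the MDR subline KB-V1 are plated, dosed with compound at multiple concentrations, and incubated 72 h at 37 degrees C; CellTiter-Glo is then added and luminescence read after 10 min.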
KB-3-1 cytotox: qHTS assay for MDR1-selective chemotherapeutics: Primary screen using the parental adenocarcinoma cell KB-3-1; Potency, µM (highest dose often 46.1 µM), most hits filed as cytotoxic; KB-3-1 viability, CellTiter-Glo ATP luminescence, 72 h; hit rate 1.4% among 400,000; note: % is set by controls: 0 for no effect and ±100 for the full control effect; nearly all actives have a fitted effect of over 60% in size
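Multi-concentration cytotoxicity screen in KB-3-1 cells grown in DMEM lacking phenol red with 10% FBS. After 72 h at 37 °C with compound, ATP-dependent luminescence was recorded.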
HT1080 IDH1KD tx: qHTS for induction of synthetic lethality in tumor cells producing 2HG: qHTS for the HT-1080-IDH1KD cell line | Potency, µM (top dose mostly 46.1 µM), inactives show top-dose activity, negative = toxicity, usual class: cytotoxic | HT-1080 IDH1 knockdown viability, ATP luminescence, 48 h | hit rate 2% among 360,000;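 note: 0% = DMSO wells and -100% = cell-free medium wells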
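HT-1080-IDH1KD cells (IDH1 knocked down), 750/well in RPMI with 5% FBS, treated with compound 48 h at 37 degrees C. Viability by CellTiter-Glo luminescence, normalised to DMSO and no-cell wells; concentration-response curves classed.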
* = called active by the depositor; i = inactive; ? = inconclusive; . = no result given. The list is not random: actives were taken first. Their share in the collection is about 8%. Calls come from the whole dose curve; as a rule, active = well fitted curve in the direction sought with a large enough effect; inconclusive = small, poorly fitted or top-dose-only effect, or another doubt; inactive = no such curve, though single readings can be large; an effect the other way counts as inactive or inconclusive. Potency is the fitted concentration of half-maximal effect.

SMILES	MCF10A rereplic	SW480 rerep	HT1080NT lethal	KB-V1 cytotox	KB-3-1 cytotox	HT1080 IDH1KD tx
Cc1ccc(OCC(=O)N2N=C(C(F)(F)F)CC2(O)C(C)(C)C)cc1C (centres undefined)	8.2µM*	?	-20.3%	18.4µM*	i	-23.9%
CCC(=O)N1CCN(c2ccc(NC(=O)c3ccc(Br)o3)cc2)CC1	2.6%	20.6µM*	-3.6%	i	i	-13.2%
Cc1cc(NC(=O)Nc2ccc(Cl)cc2)no1	-13.8%	17.6%	-7.7%	i	i	0.9%
COc1cc(C(=O)Nc2nnc(Cc3ccccc3)s2)cc(OC)c1OC	?	?	?	i	i	10.3µM*
O=CNc1ccc2c(c1)Cc1cc([N+](=O)[O-])ccc1-2	?	3.26µM*	5.8µM*	?	2.31µM*	5.17µM*
CCN(CC(=O)Nc1ccccc1C(F)(F)F)C(=O)c1cc2c(s1)CCCCC2	?	-5.5%	-15.7%	i	i	-17.0%
C=CCn1c(SCc2nc3sc4c(c3c(=O)[nH]2)CCCC4)nc2ccccc2c1=O	10.3µM*	-0.6%	3.9%	2.06µM*	i	0.8%
S=C(NCc1ccccc1)NC1CCCCC1	-1.4%	-3.2%	-1.9%	i	i	1.3%
O=[N+]([O-])c1ccc(NC(=S)NCc2ccc(F)cc2)cc1	16.4µM*	?	?	?	?	23.1µM*
Cc1cccc(C)c1-n1c(C)cc(/C=N\Nc2ccc([N+](=O)[O-])cn2)c1C	5.17µM*	?	-4.1%	i	i	-18.3%
Cc1nnc(NC(=O)CCC(=O)N2CCN(S(=O)(=O)c3cc([N+](=O)[O-])ccc3C)CC2)s1	6.4%	-2.9%	2.4%	i	i	1.1%
O=C(CCl)NC1CCCc2ccccc21 (centres undefined)	3.2%	8.0%	?	?	i	?
COc1ccc(C#Cc2ccc3c(=O)c4ccccc4n(C)c3c2)cc1	?	?	1.3%	i	i	2.8%
NC(Cc1ccc(F)cc1)c1csc(NC(=O)NC(c2ccccc2)c2ccccc2)n1 (centres undefined)	.	.	18.4µM*	?	?	16.4µM*
Cc1cccc(NC(=O)c2cc3n(n2)C(C(F)(F)F)CC(c2ccc4c(c2)OCO4)N3)c1 (centres undefined)	2.9%	9.4%	?	11.6µM*	i	?
CCSc1nnc(NC(=O)NC(C)(C(F)(F)F)C(F)(F)F)s1	?	?	?	i	i	?
O=C(c1ccc(Cl)c(S(=O)(=O)N2CCOCC2)c1)N1CCN(c2ccccn2)CC1	1.7%	0.7%	8.3%	i	i	7.5%
Cc1ccc(C2CC(C(F)(F)F)n3nc(C(=O)NCc4c(C)nn(C)c4C)c(Cl)c3N2)cc1 (centres undefined)	1.7%	-0.8%	?	5.8µM*	20.6µM*	?
Cc1c(C#N)c(NC(=O)CCl)n(Cc2ccc(F)cc2)c1C	?	?	?	i	?	?
Cc1ccc(S(=O)(=O)N2CCCCC2)cc1NC(=O)CNc1ccccc1N1CCCC1=O	-2.8%	5.1%	5.3%	i	i	0.1%
CCOC(=O)CCC(=O)Nc1ccc(S(=O)(=O)N2CCC(C)CC2)cc1	-1.1%	-2.7%	11.4%	i	?	2.5%
O=C(Nc1ccccc1)N1CCN(Cc2ccc(Cl)cc2)CC1	-6.5%	?	6.9%	i	i	8.6%
COc1ccccc1CNC(=O)Nc1nc(C(N)CCc2ccccc2)cs1 (centres undefined)	.	.	?	i	?	18.4µM*
Cc1ccnc(NS(=O)(=O)c2ccc(NC(=O)c3ccc([N+](=O)[O-])s3)cc2)n1	11.6µM*	18.4µM*	?	i	14.6µM*	?
N#Cc1c(-c2ccccc2)cc(-c2ccc(O)cc2)nc1N	23.1µM*	?	-6.3%	i	i	-2.3%
SMILES	MCF10A rereplic	SW480 rerep	HT1080NT lethal	KB-V1 cytotox	KB-3-1 cytotox	HT1080 IDH1KD tx
CCN(CC)CCCNc1nc2ccccc2c2nc(-c3ccncc3)nn12	?	?	?	?	18.4µM*	16.4µM*
CN(C)/C=C/C(=O)c1cnc(-c2cccc(Cl)c2)s1	0.651µM*	-0.8%	-5.0%	i	i	-2.6%
CCCC(=O)Nc1ccccc1NC(=O)C1CCCCC1	?	-2.1%	3.7%	?	i	-5.9%
O=S(=O)(Nc1cccc(-n2cnnn2)c1)c1ccccc1	5.6%	-3.3%	1.1%	i	i	-10.2%
O=C(N/N=C/c1cccc(F)c1)c1cc(-c2ccco2)nc2ccccc12	?	?	?	?	?	16.4µM*
Fc1cccc(Cl)c1C1Nc2cccc3cccc(c23)N1	14.1%	8.0%	-1.3%	?	i	-2.9%
N#Cc1c(N)n(-c2cccc(C(=O)O)c2)c2nc3ccccc3nc12	20.6µM*	?	2.3%	i	i	-1.9%
O=C(CSc1ncn[nH]1)Nc1ccc2c(c1)OCCO2	2.9%	-21.3%	8.3%	i	i	-2.4%
COc1ccc(CNC(=O)N2CCN(c3cccc(Cl)c3)CC2)cc1OC	16.1%	-5.4%	5.2%	?	i	-4.8%
Cc1ccc2[nH]c(=O)c(CN(Cc3nnnn3C3CCCC3)C3CCCCC3)cc2c1	20.7%	16.8%	0.6%	i	i	-5.7%
COc1ccc(/C=C/c2c(-c3ccc(OC)cc3)oc(=O)c3cc(OC)c(OC)cc23)cc1	2.8%	6.7%	-3.3%	i	i	9.9%
CC(OC(=O)c1ccc(-c2ccc(O)cc2)cc1)C(=O)NC1CCCCC1C (centres undefined)	17.1%	7.6%	-0.6%	16.4µM*	?	-6.3%
Cc1cc(NC(=O)CC2CCCC2)n(-c2nc3ccccc3[nH]2)n1	?	-1.5%	?	18.4µM*	?	18.4µM*
CC(=O)NNC(=O)c1[nH]c2ccc(Cl)cc2c1-c1ccccc1	8.5%	9.4%	-28.2%	?	i	?
COC(=O)C1=C(C)N(C(C)C)C(=O)C1(NC(=O)C1CCCCC1)C(F)(F)F (centres undefined)	3.9%	-3.1%	8.2%	?	i	-8.9%
Cc1n[nH]c(=O)nc1NCCc1ccccc1	-0.6%	-15.3%	-6.4%	i	i	-3.9%
CC(NC(=O)CN(C)CC(=O)Nc1cccc(F)c1)c1ccccc1 (centres undefined)	-0.4%	3.0%	1.1%	18.4µM*	i	-2.8%
